Results taken from PubChem BioAssay.
Unmarked numbers belong to inactive results. The rule behind the calls is not given here.

What follows are molecules tested against Pantothenate synthetase (Mycobacterium tuberculosis (strain ATCC 25618 / H37Rv)) (UniProt P9WIL5) (assay: Recombinant Mtb pantothenate synthetase (PanC) inhibitors, coupled enzyme, confirmatory (AID 375;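 note: 0% = full reaction with vehicle and 100% = no enzyme background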)). Details: coupled enzyme assay; at 10 µM, hits give high values.
Chain of Pantothenate synthetase (Mycobacterium tuberculosis (strain ATCC 25618 / H37Rv)) (P9WIL5 whole entry, looked up): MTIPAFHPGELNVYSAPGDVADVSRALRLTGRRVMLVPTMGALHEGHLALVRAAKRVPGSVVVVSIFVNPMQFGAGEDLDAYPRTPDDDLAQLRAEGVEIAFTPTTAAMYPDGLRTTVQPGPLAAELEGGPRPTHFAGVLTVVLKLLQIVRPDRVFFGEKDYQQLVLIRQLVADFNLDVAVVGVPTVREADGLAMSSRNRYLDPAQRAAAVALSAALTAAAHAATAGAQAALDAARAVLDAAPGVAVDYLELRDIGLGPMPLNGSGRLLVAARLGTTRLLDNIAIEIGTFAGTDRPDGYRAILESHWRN
Work on `Cc1ccc2nsnc2c1S(=O)(=O)N(Cc1cc2cccc(C)c2[nH]c1=O)CC1CCCO1` (configuration not stated) yielded an inhibition of 0%. `Cc1ccc(-c2cc(C(=O)NCc3ccc4c(c3)OCO4)no2)cc1` gave an inhibition of 0%. Work on `CCn1c(SCC(=O)N2CCOCC2)nc2c(c1=O)SC(C)C2` (configuration not stated) yielded an inhibition of 0%. `O=C(CSc1nc(-c2ccccc2)cs1)NCc1ccco1` showed an inhibition of 0%. `Cc1c(O)c(CN2CCCCC2)cc2c3c(c(=O)oc12)CCC3` was tested, and the inhibition was 2%. `CCn1c(SCC(=O)c2ccc(Cl)cc2)nnc1-c1ccoc1C` showed an inhibition of 0%. In the case of `CCCCNC(=O)NS(=O)(=O)c1ccc(C)cc1`, the inhibition is reported as 0%. In the case of `COc1ccc(S(=O)(=O)C(C#N)c2nc3ccccc3nc2N2CCCC(C)C2)cc1` (configuration not stated), the inhibition is reported as 0%. `Cc1[nH]nc(-c2ccc(O)c(C)c2O)c1-c1cnn(-c2ccccc2)c1` gave an inhibition of 0%. With `Cc1nn(C)cc1NC(=O)CCSc1nc(-c2ccco2)cc(C(F)(F)F)n1` the inhibition was 0%. `O=C(CN(CC1CCCO1)C(=O)CCC(=O)Nc1ccccn1)NCC1CCCO1` (configuration not stated) was tested, and the inhibition was 8%. `COc1ccccc1-n1c(-c2cccnc2)n[nH]c1=S` showed an inhibition of 0%. `CCCCn1c(=O)[nH]c(=O)c2c1nc(-c1ccncc1)n2CCOC` gave an inhibition of 1%. Molecule `COc1cc(C2C(C(=O)c3ccc(C)o3)=C(O)C(=O)N2c2cc(C)on2)cc(Br)c1O` (configuration not stated) has an inhibition of 0%. `CC12CCC(C(=O)N3CCCCC3)(CC1=O)C2(C)C` (configuration not stated) showed an inhibition of 0%. With `CCCCOc1cccc(NC(=O)CSc2nccn2C)c1` the inhibition was 2%. `COc1ccc(-c2nc3c(c(SCC(=O)N4CCOCC4)n2)COC(C)(C)C3)cc1` showed an inhibition of 0%.
